Active and inactive are the calls of the source. Unless noted, how the calls were made is not given here.
Assays:
[1] = test system: XIP peptide (Xip251-270) binding; assay: XIP fragment 251-270 binding compounds – biochemical, small-molecule microarray, fluorescence 635/667 nm, 0.1 µg/mL protein, primary screen (AID 1182); details: fluorescent protein binding, 635 nm, higher = more signal, called active from +8 up or from −8 down
XIP peptide (Xip251-270) = assay: compounds binding XIP fragment 251-270 – biochemical, small-molecule microarray, fluorescence 635/667 nm, 0.5 µg/mL protein, primary screen (AID 1183); details: fluorescence 635 nm, higher = more signal
[2] = blood-stage malaria parasite viability loss – strain 3D7, DAPI fluorescence, 100 nL, primary screen (AID 1184);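 further: parasites grown inside human red blood cells in medium with human serum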; details: P. falciparum 3D7 growth, 3 d, higher = more signal
[3] = molecular target: Homeobox protein Hox-A13 (Mus musculus) (UniProt Q62424); assay: disruptors of Hoxa13 oligonucleotide interaction – biochemical, fluorescence polarization, labeled oligonucleotide, primary screen (AID 1185); details: Hoxa13:DNA binding, 15 min, higher = more signal, called active from +8 up or from −8 down
[4] = blockers of DNA damage checkpoint Chk1 activation – imaging, HeLa, hydroxyurea, phospho-Chk1 antibody, percent positive cells, primary screen (AID 1186); details: hydroxyurea-induced phospho-Chk1 immunofluorescence imaging, higher = more signal
[5] = blockers of DNA damage checkpoint Chk1 activation – imaging, HeLa, hydroxyurea, phospho-Chk1 nuclear intensity, primary screen (AID 1187); details: hydroxyurea-induced phospho-Chk1 immunofluorescence imaging, higher = more signal

Chain of Homeobox protein Hox-A13 (Mus musculus) (Q62424 whole entry, looked up): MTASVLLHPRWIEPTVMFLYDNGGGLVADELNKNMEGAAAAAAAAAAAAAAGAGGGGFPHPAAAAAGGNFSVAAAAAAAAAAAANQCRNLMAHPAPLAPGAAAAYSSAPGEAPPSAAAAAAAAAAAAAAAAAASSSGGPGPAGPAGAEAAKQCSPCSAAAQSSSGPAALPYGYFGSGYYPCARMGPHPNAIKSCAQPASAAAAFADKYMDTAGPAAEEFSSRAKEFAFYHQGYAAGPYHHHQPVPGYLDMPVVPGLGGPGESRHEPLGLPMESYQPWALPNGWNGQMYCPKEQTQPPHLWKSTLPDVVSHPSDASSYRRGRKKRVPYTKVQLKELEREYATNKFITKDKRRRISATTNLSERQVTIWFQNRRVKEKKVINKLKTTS

Structure (SMILES) | composite z-score [1] | composite z-score (XIP peptide (Xip251-270)) | z-score [2] | z-score [3] | z-score [4] | z-score [5]
O=C1C2C=CC(C(O)c3ccco3)N(Nc3ccccc3)C2C(=O)N1c1ccccc1 (centres undefined) | 1.11 (inactive) | 0.8 | 0.125 | -2.27 (inactive) | 0.209 (inactive) | -0.0253 (inactive)
CC(=O)n1cc(C(O)C2C=CC3C(=O)N(c4ccccc4)C(=O)C3N2Nc2ccc(C(C)C)cc2)c2ccccc21 (centres undefined) | 0.18 (inactive) | 0.755 | -0.15 | -2.7 (inactive) | 0.417 (inactive) | 0.2 (inactive)
O=C1N[C@@H](Cc2ccccc2)C(=O)N2[C@@H]1C[C@@H](C(=O)O)[C@H]2c1ccc(O)cc1 | 0.24 (inactive) | 0.649 | -0.394 | -2.41 (inactive) | -0.0256 (inactive) | 0.0853 (inactive)
O=C1O[C@H](c2ccccc2)[C@H](c2ccccc2)N2[C@H]1[C@@H](C(=O)N1CCCCCCC1)[C@]1(C(=O)Nc3ccc(C#CC4(O)CCCCCC4)cc31)[C@H]2c1ccccc1OCCO | 5.88 (inactive) | 0.943 | -1.88 | 4.4 (inactive) | -0.0468 (inactive) | 0.285 (inactive)
Cc1ccccc1C(O)C1C=CC2C(=O)N(c3ccccc3)C(=O)C2N1Nc1ccc([N+](=O)[O-])cc1 (centres undefined) | 1.61 (inactive) | 0.618 | -0.42 | -3.91 (inactive) | -0.0666 (inactive) | -0.614 (inactive)
CN(C)CCCC[C@@H]1NC(=O)[C@@H]2C[C@H](C(=O)O)[C@H](c3cccc(OCCO)c3)N2C1=O | 1.02 (inactive) | 0.0695 | -0.286 | -3.07 (inactive) | 0.043 (inactive) | 0.313 (inactive)
CCCCC(=C=CC[C@H](O)c1ccc(OCCO)cc1)C[C@H](O)COCc1ccccc1 | 0.9 (inactive) | 0.1 | -1.44 | -4.21 (inactive) | -0.122 (inactive) | -0.0784 (inactive)
Cc1ccccc1C(O)C1C=CC2C(=O)NC(=O)C2N1Nc1ccc(Cl)cc1Cl (centres undefined) | 3.24 (inactive) | 0.693 | 0.254 | -5.08 (inactive) | 0.165 (inactive) | -0.016 (inactive)
[N-]=[N+]=NCc1ccccc1[C@@H]1OC(c2ccc(OCCCO)cc2)=N[C@]1(Cc1ccccc1N=[N+]=[N-])C(=O)N1CCCCC1 | 0.111 (inactive) | 0.724 | -2.16 | -1.44 (inactive) | -0.234 (inactive) | -0.0332 (inactive)
CN1C(=O)C2C=CC(C(O)c3ccc(I)cc3)N(Nc3ccccc3)C2C1=O (centres undefined) | 0.56 (inactive) | 0.755 | -0.371 | -4.54 (inactive) | 0.178 (inactive) | 0.0306 (inactive)
C=CCNC(=O)[C@@H]1[C@H]2C(=O)O[C@H](c3ccccc3)[C@H](c3ccccc3)N2[C@H](c2ccc(O)cc2)[C@@]12C(=O)Nc1ccc(C#CCC(C(=O)OC)C(=O)OC)cc12 | 1.03 (inactive) | 0.729 | -1.84 | -2.97 (inactive) | -0.267 (inactive) | -0.625 (inactive)
COC(=O)[C@@]1(Cc2ccc(OC)cc2)[C@H]2c3cc(C(=O)N4CCCC4)n(Cc4cc(C)n(C)n4)c3C[C@H]2CN1C(=O)c1ccccc1 | 1.26 (inactive) | 0.528 | -1.44 | -4.85 (inactive) | -0.6 (inactive) | -0.279 (inactive)
COC(=O)C(CC#Cc1ccc2c(c1)[C@]1(C(=O)N2)[C@H](C(=O)Nc2nc3ccccc3s2)[C@H]2C(=O)O[C@H](c3ccccc3)[C@H](c3ccccc3)N2[C@@H]1c1ccc(OCCO)cc1)C(=O)OC | 3.13 (inactive) | 0.771 | -2.1 | 0.713 (inactive) | 0.0974 (inactive) | 0.531 (inactive)
CO[C@H]1O[C@H](CO)[C@@H](OC(=O)Nc2ccc(C#N)cc2)[C@@H]2OC(=O)[C@H](Cc3cccc(Br)c3)C/C=C/C[C@@H](Cc3cccc(Br)c3)C(=O)O[C@@H]12 | 0.685 (inactive) | 0.254 | -1.47 | 1.1 (inactive) | -0.353 (inactive) | -0.388 (inactive)
COc1ccc([Si](C)(C)[C@@H]2[C@@H](CC(=O)N3Cc4ccccc4C[C@H]3CO)O[C@]3(C(=O)N(c4ccccc4)c4ccccc43)[C@H]2C)cc1 | 3.93 (inactive) | 0.546 | -2.38 | -4.85 (inactive) | -0.0103 (inactive) | -0.192 (inactive)
CN(C)CCCCCCNC(=O)[C@@H]1C[C@@H]2C(=O)N[C@@H](CCCCN)C(=O)N2[C@@H]1c1ccc(O)cc1 | 0.802 (inactive) | 0.753 | -1.02 | -1.14 (inactive) | 0.291 (inactive) | 0.481 (inactive)
COC(=O)C(CC#Cc1ccc2c(c1)[C@]1(C(=O)N2)[C@H](c2ccc(OCCO)cc2)N2[C@H](c3ccccc3)[C@H](c3ccccc3)OC(=O)[C@H]2[C@@H]1C(=O)N1CCN(c2ncccn2)CC1)C(=O)OC | 0.398 (inactive) | 0.775 | -2.2 | 0.338 (inactive) | -0.0604 (inactive) | -0.282 (inactive)

Structure (SMILES) | composite z-score [1] | composite z-score (XIP peptide (Xip251-270)) | z-score [2] | z-score [3] | z-score [4] | z-score [5]
Cc1cccc([C@H]2C[C@H]3C(Br)=C[C@@H]2C(=O)[C@]32CO2)c1 | -0.409 (inactive) | -0.848 | -0.528 | -1.65 (inactive) | 0.139 (inactive) | -0.0027 (inactive)
CC(=O)N1CC(C(O)C2C=CC3C(=O)NC(=O)C3N2Nc2ccc(Cl)cc2Cl)c2ccccc21 (centres undefined) | 0.111 (inactive) | 0.0205 | -0.252 | -4.92 (inactive) | 0.358 (inactive) | 0.492 (inactive)
COC(=O)C(CC#Cc1ccc2c(c1)[C@]1(C(=O)N2)[C@H](c2ccc(O)cc2)N2[C@H](c3ccccc3)[C@H](c3ccccc3)OC(=O)[C@H]2[C@@H]1C(=O)N1CCCCCCC1)C(=O)OC | 0.225 (inactive) | 0.59 | -1.92 | 2.08 (inactive) | -0.0422 (inactive) | 0.413 (inactive)
CCOC(=O)C[C@H]1[C@H](OC(=O)c2ccccc2-c2ccccc2)[C@@H](NC(=O)c2ccc3ccccc3n2)c2cc(OCCCO)ccc2N1C(=O)c1ccccc1 | 0.428 (inactive) | 0.04 | -1.66 | -2.46 (inactive) | 0.342 (inactive) | 0.6 (inactive)
COc1cc2c(cc1O)C(c1cccs1)N(Cc1sc3ccccc3c1Cl)CC2 (centres undefined) | 0.791 (inactive) | 0.867 | -1.66 | -1.54 (inactive) | 0.326 (inactive) | 0.638 (inactive)
COc1cccc(/C=C(\C#N)C(=O)Nc2c(C)n(C)n(-c3ccccc3)c2=O)c1 | 0.0887 (inactive) | 0.438 | 0.393 | -0.75 (inactive) | -0.252 (inactive) | -0.13 (inactive)
COc1ccc(CCNC(=O)[C@@]2(Cc3ccccc3I)c3ccccc3C(=O)N(Cc3ccccc3Cl)[C@H]2c2ccc(CO)cc2)cc1 | 0.71 (inactive) | 0.765 | -1.23 | -3.36 (inactive) | 0.207 (inactive) | -0.304 (inactive)
CC(C)C(=C=CC[C@@H](O)c1cccc(OCCO)c1)C[C@@H](O)c1ccccn1 | -0.0008 (inactive) | 0.29 | -0.0244 | -5.17 (inactive) | -0.122 (inactive) | 0.156 (inactive)
COC(=O)[C@@]1(Cc2ccccc2CN=[N+]=[N-])N=C(c2ccc(OCCCO)cc2)O[C@H]1c1ccccc1 | 2.54 (inactive) | 0.766 | -2.34 | -4.51 (inactive) | 0.022 (inactive) | 0.55 (inactive)
CCOC(=O)C[C@H]1[C@H](OC(=O)c2ccccc2-c2ccccc2)[C@@H](NC(=O)c2ccccc2)c2cc(OCCCO)ccc2N1C(=O)c1ccccc1 | -0.101 (inactive) | -0.127 | -1.39 | -4.85 (inactive) | 0.972 (inactive) | 0.528 (inactive)
C=C(COC)C(=O)CC[C@@H](OC(=O)c1cccnc1)c1ccccc1OCCO | -0.288 (inactive) | -0.576 | -3.07 | -4.3 (inactive) | 0.329 (inactive) | 0.162 (inactive)
O=C1[C@@H]2[C@@H](CC(COc3ccccc3)=C3[C@@H](CCc4ccccc4)OB(O)C[C@@H]32)C(=O)N1Cc1ccccc1 | 0.318 (inactive) | 0.387 | 1.31 | -5.54 (inactive) | -0.242 (inactive) | -0.22 (inactive)
O=c1cccc(-c2ccc(F)cc2)o1 | -0.133 (inactive) | 0.472 | 1.07 | -0.287 (inactive) | 0.454 (inactive) | 0.606 (inactive)
O=C1OCCC=C[C@H]2OC34C=CCN(c5ccc(Cl)cc5)C(=O)[C@H]3N(CCCCCCO)C(=O)[C@@H]4C12 (some centres undefined) | 0.43 (inactive) | -0.619 | -0.278 | -5.62 (inactive) | -0.301 (inactive) | 0.116 (inactive)
C=CCC(OC(C)=O)[C@@H]1[C@@H](N(Cc2ccc(-c3cccc(C(F)(F)F)c3)o2)C(=O)Cc2ccc(OC)cc2)c2cc(OCCCO)ccc2N1C(=O)Cc1ccc2ccccc2c1 (some centres undefined) | 0.0389 (inactive) | 0.625 | -2.17 | -1.9 (inactive) | 0.162 (inactive) | 0.375 (inactive)
CCCC=C(CCC)[C@@H](NS(=O)(=O)c1cccc2cccnc12)c1ccc(-c2ccccc2)cc1 | -0.356 (inactive) | 0.604 | -0.831 | -0.807 (inactive) | 0.483 (inactive) | 0.309 (inactive)
C=C(COC)C(=O)CC[C@H](OC(C)=O)c1ccc(OCCO)cc1 | -0.388 (inactive) | 0.58 | -2.39 | -4.76 (inactive) | -0.559 (inactive) | -0.357 (inactive)
